A short description of assay [1]: Human pregnane X receptor (PXR) small molecule agonists, qHTS cell viability counter screen (AID 1346977). Further: nearly all actives have a fitted effect of over 50% in size. The conditions noted are these: PXR-Luc HepG2 viability, CellTiter-Fluor, 24 h; series mostly up to 92.4 µM. The gist of the method:
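In each well, the PXR reporter HepG2 line was checked for viability: CellTiter-Fluor reagent added 23hr post-dosing, fluorescence read after 1hr incubation at 37C.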

Assay [2] can be described thus: Caspase-3/7 induction in HepG2 cells by small molecules, qHTS assay (AID 1346978). Further: nearly all actives have a fitted effect of over 15% in size. The conditions noted are these: HepG2 caspase-3/7 activation, Caspase-Glo luminescence, 17 h; series mostly up to 92.4 µM. The gist of the method: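 Caspase-3/7 induction was measured by Caspase-Glo 3/7 luminescence (30 min, room temperature) after a 17 hr compound exposure of wild-type HepG2 cells seeded at 2,000 per well and pre-incubated 5 hr.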
A general note: qHTS replaces the single test concentration by a dilution series.

Assay [3] is described as follows: Caspase-3/7 induction in CHO-K1 cells by small molecules, qHTS cell viability counter screen (AID 1346979). Further: nearly all actives have a fitted effect of over 35% in size. The conditions noted are these: CellTiter-Fluor fluorescence, 17 h; series mostly up to 92.4 µM. The gist of the method: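 Following a 5hr settling period, CHO-K1 cells at 1,500 per well received DMSO-dissolved compounds. Cell viability was quantified 16hr later by CellTiter-Fluor fluorescence, measured after 1hr with reagent at 37C.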

Assay [4] can be described thus: Caspase-3/7 induction in CHO-K1 cells by small molecules, qHTS assay (AID 1346980). Further: nearly all actives have a fitted effect of over 15% in size. The conditions noted are these: CHO-K1 caspase-3/7 induction, Caspase-Glo luminescence, 17 h; series mostly up to 92.4 µM. The gist of the method: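 Luminescent Caspase-Glo 3/7 read (30min, room temperature) quantified apoptosis induction. Cells were wild-type CHO-K1, treated with compound for 17hr at 37 C and 5% CO2.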

A short description of assay [5]: Caspase-3/7 induction in HepG2 cells by small molecules, qHTS cell viability counter screen (AID 1346981). Further: nearly all actives have a fitted effect of over 30% in size. The conditions noted are these: CellTiter-Fluor fluorescence, 17 h; series mostly up to 92.4 µM. The gist of the method:
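In this quantitative HTS counter screen, compounds delivered in DMSO were left on unmodified HepG2 cells for 16 hr at 37 C. Viability was then determined fluorometrically with CellTiter-Fluor, in parallel with caspase-3/7 induction in the same wells.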

In assay [6] the target is Nuclear receptor subfamily 1 group I member 2 (Homo sapiens) (UniProt O75469). As to the kind of experiment: Human pregnane X receptor (PXR) small molecule agonists, qHTS assay (AID 1346982). Further: nearly all actives have a fitted effect of over 35% in size. The conditions noted are these: PXR-Luc HepG2, CYP3A4 luciferase reporter, 24 h; series mostly up to 92.4 µM. The gist of the method: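 Reporter HepG2 cells expressing PXR-Luc are cultured in charcoal-stripped FBS (5%), treated with compounds for 24 hr at 37 C, and assayed by ONE-Glo luminescence after 30 min at room temperature.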

For assay [7], the target named is Acetylcholinesterase (Homo sapiens) (UniProt P22303). Put plainly: Acetylcholinesterase (AChE) small molecule antagonists: colormetric cell-based qHTS assay (AID 1347395; calls by dose curve; further: nearly all actives have a fitted effect of over 30% in size). The conditions noted are these: SH-SY5Y cells AChE activity, colorimetric (Ellman); series mostly up to 115 µM. The gist of the method:
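After overnight attachment at 37 C, SH-SY5Y cells get 30 min compound exposure; detection cocktail (acetylthiocholine, DTNB) then incubates 90 min at 37 C, and absorbance reflects AChE-generated thiocholine.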

Several values for one entry are separate records, joined by “and”; a condition that tells them apart may be missing. Equal entries are not always repeated. Values without a mark were called inactive. Inconclusive results are not listed. Activity calls are given as the source filed them. Unless noted, the call rests on the fitted dose curve; in most records, active means well fitted curve in the direction sought with a large enough effect in the repeat runs; inconclusive means weak or mixed curves; inactive means no such curve, though single readings can be large; an effect the other way counts as inactive or inconclusive.

Drawing on PubChem BioAssay (Tox21), this text covers Potency for 28 compounds.
Potency means the concentration at half of the fitted maximal effect.

Chain of Nuclear receptor subfamily 1 group I member 2 (Homo sapiens) (O75469 whole entry, looked up): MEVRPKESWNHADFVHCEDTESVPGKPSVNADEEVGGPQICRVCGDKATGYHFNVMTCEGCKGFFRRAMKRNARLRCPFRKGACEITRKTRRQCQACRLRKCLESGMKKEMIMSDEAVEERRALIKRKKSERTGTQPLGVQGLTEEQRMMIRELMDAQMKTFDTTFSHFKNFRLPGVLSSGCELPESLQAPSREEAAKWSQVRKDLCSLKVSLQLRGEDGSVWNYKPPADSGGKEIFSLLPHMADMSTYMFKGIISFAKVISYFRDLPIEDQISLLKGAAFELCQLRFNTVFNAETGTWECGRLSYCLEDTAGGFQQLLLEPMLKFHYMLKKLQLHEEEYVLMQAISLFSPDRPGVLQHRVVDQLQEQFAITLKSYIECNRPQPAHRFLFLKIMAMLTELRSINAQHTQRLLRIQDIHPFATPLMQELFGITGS
Chain of Acetylcholinesterase (Homo sapiens) (P22303 whole entry, looked up): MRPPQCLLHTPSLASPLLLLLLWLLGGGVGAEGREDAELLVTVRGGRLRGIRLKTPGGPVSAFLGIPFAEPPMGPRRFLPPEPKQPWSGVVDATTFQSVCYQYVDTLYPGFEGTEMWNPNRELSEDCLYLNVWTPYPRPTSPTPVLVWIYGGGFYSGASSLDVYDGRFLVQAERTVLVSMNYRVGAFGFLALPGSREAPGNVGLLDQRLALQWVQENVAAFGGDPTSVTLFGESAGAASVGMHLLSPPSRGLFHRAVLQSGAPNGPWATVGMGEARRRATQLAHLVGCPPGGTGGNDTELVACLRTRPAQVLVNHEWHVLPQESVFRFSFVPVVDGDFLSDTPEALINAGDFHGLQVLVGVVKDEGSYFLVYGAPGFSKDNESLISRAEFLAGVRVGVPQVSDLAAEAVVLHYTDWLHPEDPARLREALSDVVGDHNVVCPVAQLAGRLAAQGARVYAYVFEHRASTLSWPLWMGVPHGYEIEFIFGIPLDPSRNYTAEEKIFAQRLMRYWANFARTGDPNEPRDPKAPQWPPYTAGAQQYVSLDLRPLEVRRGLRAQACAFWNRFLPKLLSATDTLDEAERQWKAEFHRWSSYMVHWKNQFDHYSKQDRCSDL

`N#Cc1c(-c2ccc(Cl)cc2)[nH]c(C(F)(F)F)c1Br`: the Potency in assay [1] was 0.77 µM (active); in assay [3] it was 1.54 µM (active); in assay [5], 27.3 µM (active); in assay [6], 2.17 µM (active). Besides, the Potency result in assay [2], in assay [4] and in assay [7] was “inactive” in each case.
For `CN(CCCC(=O)c1cccnc1)N=O`, the Potency result in assay [1], in assay [2], in assay [3], in assay [4], in assay [5] and in assay [6] was “inactive” each time. In addition, in assay [7], the Potency result is “inactive”.
`O=C1c2ccccc2C(=O)C1C(=O)C(c1ccccc1)c1ccc(Cl)cc1` (stereo not drawn): the Potency is 21.7 µM (active) in assay [1], 15.4 µM (active) in assay [3], 30.6 µM (active) in assay [5] and 19.3 µM (active) in assay [6]. For the same compound, the Potency result in assay [2], in assay [4] and in assay [7] was “inactive” in each case.
As for `Cc1ccc(OP(=O)(Oc2ccccc2)Oc2ccccc2)cc1`, the Potency result in assay [1], in assay [2], in assay [3], in assay [4] and in assay [5] was “inactive” in each case. Further, the Potency was 13.9 µM (active) in assay [6] and 20.3 µM (active) in assay [7].
In the case of `CC1(C)[C@H](C(=O)O[C@H](C#N)c2cccc(Oc3ccccc3)c2)[C@@H]1/C=C(\Cl)C(F)(F)F`, the Potency entry in assay [1], in assay [2], in assay [3], in assay [4], in assay [5] and in assay [7] was “inactive” in each case. Also, in assay [6], the Potency was 3.57 µM (active) and 2.43 µM (active).
On to `CCCCCCCCCCCCBr`, for which the Potency result in assay [1], in assay [2], in assay [3], in assay [4], in assay [5] and in assay [6] was “inactive” in each case. Also, in assay [7], the Potency entry is “inactive”.
As to `CCSC(C)CC1CC(=O)C(/C(CC)=N/OC/C=C/Cl)=C(O)C1` (stereo not drawn), the Potency entry in assay [1], in assay [2], in assay [3], in assay [4], in assay [5] and in assay [6] was “inactive” each time. In addition, the Potency in assay [7] was 30.9 µM (active).
`CC(=[OH+])/C=C(/C)[O-].CC(=[OH+])/C=C(\C)[O-].CC(=[OH+])/C=C(\C)[O-].[Al]`: the Potency entry in assay [1], in assay [2], in assay [3], in assay [4], in assay [5] and in assay [6] was “inactive” throughout. Moreover, the Potency entry in assay [7] was “inactive”.
In the case of `Cc1ccc(CCl)cc1`, the Potency result in assay [1], in assay [2], in assay [3], in assay [4], in assay [5] and in assay [6] was “inactive” in each case. Moreover, in assay [7], the Potency entry is “inactive”.
With `COc1ccc([N+](=O)[O-])cc1O`, the Potency entry in assay [1], in assay [2], in assay [3], in assay [4], in assay [5] and in assay [6] was “inactive” in each case. Besides, the Potency result in assay [7] is “inactive”.
Take `CC(=[OH+])/C=C(/C)[O-].CC(=[OH+])/C=C(\C)[O-].CC(=[OH+])/C=C(\C)[O-].[Fe]`: the Potency entry in assay [1], in assay [2], in assay [3], in assay [4], in assay [5] and in assay [6] was “inactive” in each case. Besides, the Potency result in assay [7] was “inactive”.
As for `CC(=O)c1cc(C(C)(C)C)cc2c1CCC2(C)C`, the Potency result in assay [1], in assay [2], in assay [3], in assay [4], in assay [5] and in assay [6] was “inactive” in each case. The Potency result in assay [7] is “inactive”.
With `N#CCc1ccc(Cl)cc1`, the Potency entry in assay [1], in assay [2], in assay [3], in assay [4], in assay [5] and in assay [6] was “inactive” in each case. Besides, the Potency entry in assay [7] was “inactive”.
With `Cl/C=C\CCl`, the Potency entry in assay [1], in assay [2], in assay [3], in assay [4], in assay [5] and in assay [6] was “inactive” in each case. The Potency entry in assay [7] is “inactive”.
Regarding `Clc1ccc(-c2ccc(Cl)c(Cl)c2Cl)c(Cl)c1Cl`, the Potency entry in assay [1], in assay [2], in assay [3], in assay [4], in assay [5] and in assay [7] was “inactive” throughout.
In the case of `CCOCCOC(C)=O`, the Potency result in assay [1], in assay [2], in assay [3], in assay [4], in assay [5] and in assay [7] was “inactive” each time.
`CSCCCN=C=S`: the Potency entry in assay [1], in assay [2], in assay [3], in assay [4], in assay [5] and in assay [6] was “inactive” each time. Moreover, the Potency result in assay [7] is “inactive”.
Consider `CCOP(=S)(OCC)SCS(=O)(=O)C(C)(C)C`, for which the Potency entry in assay [1], in assay [2], in assay [3], in assay [4] and in assay [5] was “inactive” in each case. The Potency in assay [6] is 9.69 µM (active); in assay [7], 63.3 µM (active).
With `COC12CC[C@@]3(C[C@@H]1C(C)(O)C(C)(C)C)[C@H]1Cc4ccc(O)c5c4[C@@]3(CCN1CC1CC1)[C@H]2O5` (stereo partly drawn), the Potency in assay [1] was 54.1 µM (active); in assay [2], 60.7 µM (active); in assay [3], 43 µM (active); in assay [4] it was 48.2 µM (active); in assay [5] it was 68.1 µM (active); in assay [6], 3.04 µM (active). In addition, the Potency entry in assay [7] was “inactive”.
For `CC(O)C#N` (stereo not drawn), the Potency entry in assay [1], in assay [2], in assay [3], in assay [4], in assay [5] and in assay [6] was “inactive” throughout. Moreover, the Potency entry in assay [7] was “inactive”.
For the compound `CCCCCCCCCBr`, the Potency entry in assay [1], in assay [2], in assay [3], in assay [4], in assay [5] and in assay [6] was “inactive” each time. Also, the Potency result in assay [7] is “inactive”.
In the case of `CCS(=O)(=O)c1cccnc1S(=O)(=O)NC(=O)Nc1nc(OC)cc(OC)n1`, the Potency entry in assay [1], in assay [2], in assay [3], in assay [4], in assay [5] and in assay [7] was “inactive” each time.
`C=COCCCl`: the Potency result in assay [1], in assay [2], in assay [3], in assay [4], in assay [5] and in assay [6] was “inactive” in each case. For the same compound, the Potency result in assay [7] was “inactive”.
In the case of `Cc1cc(N=Nc2ccccc2C)ccc1N`, the Potency in assay [1] was 4.47 µM (active) and 6.86 µM (active); in assay [2], 1.37 µM (active) and 969 nM (active); in assay [3], 30.6 µM (active) and 61.1 µM (active); in assay [5], 3.86 µM (active) and 686 nM (active); in assay [6], 24.3 µM (active) and 30.6 µM (active). Moreover, the Potency entry in assay [4] and in assay [7] was “inactive” throughout.
Regarding `CCOP(=S)(OCC)OC(Cl)C(Cl)(Cl)Cl` (stereo not drawn), the Potency entry in assay [1], in assay [2], in assay [3], in assay [4], in assay [5] and in assay [6] was “inactive” throughout. In addition, the Potency in assay [7] is 35.6 µM (active).
Regarding `CN(CCCC(O)c1cccnc1)N=O` (stereo not drawn), the Potency result in assay [1], in assay [2], in assay [3], in assay [4], in assay [5] and in assay [6] was “inactive” throughout. The Potency entry in assay [7] is “inactive”.
Turning to `ClC(Cl)=C(Cl)Cl`, the Potency entry in assay [1], in assay [2], in assay [3], in assay [4], in assay [5] and in assay [6] was “inactive” in each case. Also, the Potency result in assay [7] is “inactive”.
In the case of `ClC(Cl)=C(c1ccc(Cl)cc1)c1ccc(Cl)cc1`, the Potency entry in assay [1], in assay [2], in assay [3], in assay [4], in assay [5] and in assay [7] was “inactive” throughout. Moreover, the Potency in assay [6] is 62.6 µM (active) and 48.6 µM (active).
